Assay [1] in a line: qHTS assay to identify small molecule HDAC inhibitors (AID 1259364).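 Also: wild-type HCT-116 cells with endogenous class I/II HDAC activity; top concentration of the series differs between compounds; nearly all actives have a fitted effect of over 45% in size.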 The procedure, abridged:
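HCT-116 wt cells, 1,500/well, overnight attach. Compounds (DMSO) 2 h, 37 °C. HDAC-Glo I/II, 30 min RT. Luminescence.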

The nature of assay [2]: qHTS assay to identify small molecule HDAC inhibitors - cell viability counter screen (AID 1259365). Also: series mostly up to about 92 µM; nearly all actives have a fitted effect of over 50% in size. The method in brief:
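Wild-type HCT-116 cells were seeded at 1,500 per well, incubated overnight at 37 C, then exposed to compounds in DMSO for 2hr. Viability was read by CellTiter-Glo luminescence after 30min at room temperature.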

A short description of assay [3]: qHTS assay to identify small molecule agonists of the sonic hedgehog signaling (Shh) pathway - cell viability counter screen (AID 1259366). Also: nearly all actives have a fitted effect of over 50% in size. The procedure, abridged:
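NIH/3T3-derived 3T3 Gli1-Luc cells (stable Gli1-responsive firefly luciferase reporter) were seeded, rested 4 hr at 37 C/5% CO2, then exposed to compounds in DMSO for 24 hr; viability was read by CellTiter-Fluor fluorescence in the same wells.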

The nature of assay [4]: qHTS assay to identify small molecule antagonists of the sonic hedgehog signaling (Shh) pathway - cell viability counter screen (AID 1259367). Also: nearly all actives have a fitted effect of over 55% in size. The method in brief: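 Viability was read by CellTiter-Fluor fluorescence in the same wells, reagent added 23 hr into compound treatment and incubated 1 hr at 37C. The 3T3 Gli1-Luc reporter cells (2,000/well) received conditioned medium after compound and ran 24 hr.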

The nature of assay [5]: qHTS assay to identify small molecule agonists of the sonic hedgehog signaling (Shh) pathway (AID 1259368; calls by dose curve; also: series mostly up to about 92 µM; nearly all actives have a fitted effect of over 15% in size). The method in brief:
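Following a 24 hr incubation with DMSO-dissolved compounds at 37 C, 5% CO2, Gli1-Luc NIH/3T3-derived cells received luciferase reagent for 30 min at room temperature prior to luminescence measurement.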

Assay [6] is described as follows: qHTS assay to identify small molecule antagonists of the sonic hedgehog signaling (Shh) pathway (AID 1259369; calls by dose curve; also: nearly all actives have a fitted effect of over 45% in size; also: potency is read from the fitted curve at half-maximal effect). The procedure, abridged:
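Read-out is luminescence from a firefly luciferase gene controlled by the Gli1 response element, in 3T3Gli1-Luc cells pre-incubated 4hr then exposed to compounds and conditioned medium for 24hr.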

Assay [7] in a line: qHTS assay to identify small molecule agonists of the androgen receptor (AR) signaling pathway in the presence of an antagonist - cell viability counter screen (AID 1259379). Also: nearly all actives have a fitted effect of over 25% in size. Also: potency is read from the fitted curve at half-maximal effect. The method in brief:
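Each compound was tested at 15 concentrations on MDA-kb2 cells in the presence of 3.0uM nilutamide. Viability was measured by CellTiter-Fluor fluorescence after a 16 hr incubation at 37C in a CO2-free atmosphere.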

Assay [8] can be described thus: qHTS assay to identify small molecule agonists of the estrogen receptor beta (ER-beta) signaling pathway - cell viability counter screen (AID 1259380). Also: nearly all actives have a fitted effect of over 30% in size. Also: potency is read from the fitted curve at half-maximal effect. The procedure, abridged:
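Compounds dissolved in DMSO were pin-transferred onto ER-beta-UAS-bla HEK293T cells that had settled 6 hr, and exposure ran 16 hr at 37C. Following the reporter read, CellTiter-Glo luminescence after 30 min at room temperature indicated cytotoxicity.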

Assay [9] in a line: qHTS assay to identify small molecule antagonists of the estrogen receptor beta (ER-beta) signaling pathway - cell viability counter screen (AID 1259382). Also: nearly all actives have a fitted effect of over 55% in size. Also: potency is read from the fitted curve at half-maximal effect. The procedure, abridged:
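CellTiter-Glo ATP luminescence measured after the LiveBLAzer read in the same wells; ER-beta-UAS-bla HEK293T cells, 16 hr compound treatment with 1nM 17-beta-estradiol agonist at 37C, 5% CO2.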

Assay [10] in a line: qHTS assay to identify small molecule agonists or antagonists of the thyroid stimulating hormone receptor (TSHR) signaling pathway - wild type cell line counter screen (AID 1259384; calls by dose curve). The procedure, abridged: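 Counter screen in untransfected Hek293: compounds (15-point titration, triplicate) plus phosphodiesterase inhibitor Ro20-1724 added after 18 h plating; 30 min RT. Intracellular cAMP via competitive d2/cryptate immunoassay, 1 h incubation.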

Assay [11] addresses Thyrotropin receptor (Homo sapiens) (UniProt P16473). Briefly: qHTS assay to identify small molecule antagonists of the thyroid stimulating hormone receptor (TSHR) signaling pathway (AID 1259385; calls by dose curve; also: nearly all actives have a fitted effect of over 20% in size). The method in brief: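 Antagonist mode: compound-treated TSHR-expressing HEK293 cells were stimulated with 1.5 ng/mL TSH (final) in presence of Ro20-1724 for 30 min at RT. HTRF cAMP detection after 1 h; each compound tested at 15 concentrations, triplicate.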

For assay [12], the target named is Progesterone receptor (Homo sapiens) (UniProt P06401). Briefly: qHTS assay to identify small molecule antagonists of the progesterone receptor (PR) signaling pathway (AID 1346795; active = well fitted inhibition curve with a large enough effect in the signal ratio in the repeat runs, not every such curve was filed as active; the % refers to the signal ratio; also: potency is read from the fitted curve at half-maximal effect). The method in brief:
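PR-UAS-bla HEK293T cells carrying a UAS-driven beta-lactamase reporter were plated in medium with 2% charcoal-stripped FBS and rested 6 hr at 37C. Compounds were added with 1 nM R5020 (final) for 16 hr, then FRET substrate loaded 2 hr at room temperature.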

Assay [13] can be described thus: qHTS assay to identify small molecule agonists of the estrogen receptor alpha (ER-alpha) signaling pathway in the presence of an antagonist - cell viability counter screen (AID 1259386).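 Also: series mostly up to about 92 µM; cells exposed to compounds for 22 h at 37 °C before the viability read; nearly all actives have a fitted effect of over 30% in size.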 The method in brief: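 Using estrogen-depleted VM7Luc4E2 cells, the 15-concentration compound series was applied together with 10.0nM ICI-182,780 and incubated 22hr at 37C/5% CO2. Cell viability was then scored by CellTiter-Fluor.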

In assay [14] the target is Progesterone receptor (Homo sapiens) (UniProt P06401). Briefly: qHTS assay to identify small molecule agonists of the progesterone receptor (PR) signaling pathway (AID 1346784; calls by dose curve; also: nearly all actives have a fitted effect of over 30% in size; also: potency is read from the fitted curve at half-maximal effect). The procedure, abridged:
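PR-UAS-bla HEK 293T cells carrying a UAS-driven beta-lactamase reporter were seeded in medium with 2% charcoal-stripped FBS, preincubated 6 hr at 37C, then exposed to compounds in DMSO for 16 hr; agonism was read by LiveBLAzer B/G FRET fluorescence.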

Values joined by “and” are separate entries in the source; they are usually repeats but may differ in a detail not shown here. Equal entries are not always repeated. Records with an inconclusive call do not appear. Some structures have more than one record in an assay (separate samples or runs), and their calls can disagree. Active and inactive are the calls of the source. Unless noted, calls follow the shape of the dose curve; as a rule, active = well fitted curve in the direction sought with a large enough effect in the repeat runs; inconclusive = weak or mixed curves; inactive = no such curve, though single readings can be large; an effect the other way counts as inactive or inconclusive.
% is scaled to controls: 0 for no effect and ±100 for the full control effect.

Chain of Thyrotropin receptor (Homo sapiens) (P16473 whole entry, looked up): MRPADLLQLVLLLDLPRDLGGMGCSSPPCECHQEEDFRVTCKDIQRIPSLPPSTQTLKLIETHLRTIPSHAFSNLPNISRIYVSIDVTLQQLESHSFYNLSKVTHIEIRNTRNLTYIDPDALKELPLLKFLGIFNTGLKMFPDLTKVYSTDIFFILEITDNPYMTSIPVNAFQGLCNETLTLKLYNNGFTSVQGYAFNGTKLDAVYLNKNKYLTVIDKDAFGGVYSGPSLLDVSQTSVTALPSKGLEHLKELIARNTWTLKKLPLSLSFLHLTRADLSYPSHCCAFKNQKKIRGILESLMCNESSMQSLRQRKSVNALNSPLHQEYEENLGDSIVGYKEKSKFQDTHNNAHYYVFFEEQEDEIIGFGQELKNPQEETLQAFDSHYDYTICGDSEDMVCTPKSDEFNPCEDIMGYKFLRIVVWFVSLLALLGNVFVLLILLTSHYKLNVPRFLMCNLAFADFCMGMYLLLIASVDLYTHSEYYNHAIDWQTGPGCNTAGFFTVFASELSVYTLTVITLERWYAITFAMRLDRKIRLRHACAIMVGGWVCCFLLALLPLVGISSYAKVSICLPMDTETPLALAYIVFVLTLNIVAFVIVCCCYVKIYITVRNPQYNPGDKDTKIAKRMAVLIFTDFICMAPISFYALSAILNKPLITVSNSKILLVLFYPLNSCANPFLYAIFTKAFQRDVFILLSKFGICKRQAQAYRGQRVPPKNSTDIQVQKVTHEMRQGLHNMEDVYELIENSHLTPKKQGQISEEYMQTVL
Chain of Progesterone receptor (Homo sapiens) (P06401 whole entry, looked up): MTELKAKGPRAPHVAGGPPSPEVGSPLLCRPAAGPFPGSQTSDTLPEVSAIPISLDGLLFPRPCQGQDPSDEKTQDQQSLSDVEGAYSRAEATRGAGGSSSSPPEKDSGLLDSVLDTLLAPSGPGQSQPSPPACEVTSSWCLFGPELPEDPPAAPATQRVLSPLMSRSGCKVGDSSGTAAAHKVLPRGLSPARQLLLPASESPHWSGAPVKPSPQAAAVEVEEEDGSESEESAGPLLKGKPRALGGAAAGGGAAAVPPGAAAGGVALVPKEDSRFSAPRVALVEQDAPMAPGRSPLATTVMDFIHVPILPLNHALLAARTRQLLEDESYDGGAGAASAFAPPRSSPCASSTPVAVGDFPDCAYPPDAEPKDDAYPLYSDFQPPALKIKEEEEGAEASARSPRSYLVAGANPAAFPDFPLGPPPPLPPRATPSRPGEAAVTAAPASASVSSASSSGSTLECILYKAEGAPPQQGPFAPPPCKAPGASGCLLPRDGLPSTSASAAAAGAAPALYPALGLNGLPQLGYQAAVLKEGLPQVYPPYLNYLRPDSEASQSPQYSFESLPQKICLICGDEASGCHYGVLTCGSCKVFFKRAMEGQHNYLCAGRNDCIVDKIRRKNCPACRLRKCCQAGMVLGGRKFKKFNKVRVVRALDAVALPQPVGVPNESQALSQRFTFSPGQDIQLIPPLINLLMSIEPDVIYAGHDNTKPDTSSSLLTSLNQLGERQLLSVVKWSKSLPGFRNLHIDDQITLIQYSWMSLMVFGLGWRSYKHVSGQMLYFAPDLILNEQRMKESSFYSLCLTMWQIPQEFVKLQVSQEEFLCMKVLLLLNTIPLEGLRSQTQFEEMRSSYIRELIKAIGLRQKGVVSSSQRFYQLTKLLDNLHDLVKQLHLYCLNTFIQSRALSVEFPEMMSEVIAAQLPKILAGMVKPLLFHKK

With `COc1ccc(N)cc1`, the Potency result in assay [1], in [2], in assay [3], in assay [4], in assay [6] and in assay [7] was “inactive” throughout. Besides, the Potency result in assay [8], in [9], in assay [10], in assay [11] and in assay [12] was “inactive” throughout. Besides, the outcome in assay [5] was inactive.
As for `N#CS`, the Potency result in assay [1], in [2], in assay [3], in assay [4], in [6] and in assay [7] was “inactive” in each case. Moreover, the Potency result in assay [8], in assay [9], in assay [13] and in assay [12] was “inactive” each time. The compound was classed as inactive in assay [5].
Consider `CCCC[n+]1ccccc1`, for which the Potency result in [1], in assay [2], in assay [3], in [4], in assay [6] and in [7] was “inactive” throughout. The Potency entry in [8], in [9], in assay [10], in assay [11] and in assay [12] was “inactive” throughout. Moreover, the outcome in [5] was inactive.
Turning to `Cc1cc(Cl)ccc1N`, the Potency result in assay [1], in assay [2], in assay [3], in assay [4], in assay [6] and in [7] was “inactive” in each case. The Potency entry in [8], in assay [9], in assay [10], in assay [11], in assay [14] and in assay [12] was “inactive” throughout. Also, the compound was classed as inactive in assay [5].
In the case of `COc1ccccc1N`, the Potency entry in assay [1], in [2], in assay [3], in [4], in assay [6] and in assay [7] was “inactive” throughout. Also, the Potency entry in [8], in assay [9] and in [12] was “inactive” in each case. Also, the result in assay [5] was inactive.
Regarding `CCCC[N+]1(C)CCCC1`, the Potency result in [1], in [2], in assay [3], in assay [4], in assay [6] and in assay [7] was “inactive” in each case. The Potency entry in [8], in assay [9], in assay [13] and in assay [12] was “inactive” throughout. Besides, the compound was called inactive in assay [5].
Turning to `CNC`, the Potency entry in assay [1], in assay [2], in [3], in assay [4], in assay [6] and in assay [7] was “inactive” each time. Further, the Potency entry in assay [8], in assay [9], in [13] and in [12] was “inactive” throughout. Moreover, the compound was called inactive in assay [5].
Turning to `CCCCCCCCCCCC(=O)O`, the Potency result in assay [1], in assay [2], in assay [3], in assay [4], in assay [6] and in [7] was “inactive” throughout. The Potency result in [9], in assay [10], in assay [11] and in [12] was “inactive” in each case. Moreover, in assay [5], the outcome was inactive. Moreover, the Potency in [8] is 43.3 µM (active).
Consider `CCn1cc[n+](C)c1C`, for which the Potency entry in [1], in [2], in assay [3], in [4], in assay [6] and in [7] was “inactive” each time. Further, the Potency entry in [8], in assay [9] and in assay [12] was “inactive” in each case. Besides, the compound was called inactive in assay [5].
Take `CC(=O)O`: the Potency entry in [1], in [2], in [3], in assay [4], in assay [6] and in assay [7] was “inactive” in each case. Further, the Potency result in assay [8], in assay [9] and in assay [12] was “inactive” each time. Also, the outcome in assay [5] was inactive. Besides, the Potency entry in assay [14] was “inactive and 392 nM (active)”.
With `CCCCCCCCCCn1cc[n+](C)c1`, the Potency entry in [1], in [2], in assay [3], in [4] and in assay [9] was “inactive” in each case. The result in assay [5] was inactive. Moreover, the Potency result is “inactive and 2.73 µM (active)” in assay [8]; 31.4 µM (active) and 48.5 µM (active) and 27.3 µM (active) in assay [12].
Regarding `CCCCCCn1cc[n+](C)c1`, the Potency entry in assay [1], in assay [2], in [3], in assay [4], in assay [8] and in [9] was “inactive” each time. Besides, the Potency result in [13], in assay [14] and in [12] was “inactive” throughout. The compound was classed as inactive in assay [5]. For the same compound, the Potency is 7.74 µM (active) and 89.9 nM (active) in assay [6]; 50.5 µM (active) [middle of 6 runs] in assay [7].
Consider `CCC[N+]1(C)CCCC1`, for which the Potency result in assay [1], in [2], in assay [3], in assay [4], in [6] and in [7] was “inactive” throughout. Besides, the Potency result in assay [8], in assay [9], in [14] and in assay [12] was “inactive” throughout. Further, in [5], the compound was classed as inactive.
`CCCn1cc[n+](C)c1`: the Potency result in assay [1], in [2], in assay [3], in [4], in assay [6] and in assay [7] was “inactive” in each case. The Potency entry in assay [8], in assay [9], in assay [10], in assay [11] and in [12] was “inactive” throughout. Also, the result in assay [5] was inactive.
For `CCCCCCCCCCCCCCCCn1cc[n+](C)c1`, the Potency result in assay [1], in assay [2], in assay [10] and in assay [11] was “inactive” in each case. For the same compound, the compound was classed as inactive in assay [5]. The Potency result in assay [9] was “inactive and 61.7 µM (active) and 30.7 µM (active)”; in [12], “inactive and 21.7 µM (active)”.
As to `CCC[N+]1(C)CCCCC1`, the Potency entry in assay [1], in assay [2], in assay [3], in [4], in assay [6] and in assay [7] was “inactive” in each case. Moreover, the Potency entry in [8], in [9], in assay [10], in assay [11], in assay [13] and in assay [14] was “inactive” each time. Further, the Potency result in assay [12] was “inactive”. Moreover, the outcome in assay [5] was inactive.
In the case of `O=C(O)COc1ccc(Cl)cc1Cl`, the Potency result in [1], in assay [2], in assay [3], in [4], in assay [6] and in assay [7] was “inactive” each time. Moreover, the Potency result in [8], in [9] and in assay [12] was “inactive” throughout. Moreover, in [5], the result was inactive.
Turning to `O=C(O)CC(O)(CC(=O)O)C(=O)O`, the Potency entry in assay [1], in assay [2], in assay [3], in [4], in [6] and in assay [7] was “inactive” throughout. The Potency result in assay [8], in assay [9], in assay [13] and in [12] was “inactive” throughout. For the same compound, in assay [5], the call was inactive.
Consider `CCCCn1cc[n+](C)c1`, for which the Potency result in assay [1], in assay [2], in [3], in assay [4], in assay [6] and in [7] was “inactive” throughout. For the same compound, the Potency entry in [8], in assay [9] and in assay [13] was “inactive” each time. For the same compound, in assay [5], the compound was called inactive.

The record behind these values is PubChem BioAssay (Tox21).
